These results are taken from PubChem BioAssay.

The source made the active and inactive calls.

A short description of assay [1]: optical density shifts of acrAB sulA E. coli – strain DRC41, OD650, 48 h, E. coli filamentation inducer project, primary screen (AID 1152).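 Also: E. coli MC1000 strain DRC41 lacking acrAB efflux pump and sulA.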 Conditions: higher = more signal, called active from +8 up or from −8 down.
Assay [2] in a line: probe aLefty1 binding on compound microarray – biochemical, small-molecule microarray, 635/667 nm fluorescence, primary screen (AID 1153).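 Also: score merges spot fluorescence with signal-to-noise ratio from the scanned slide images.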 Conditions: higher = more signal.
A short description of assay [3]: plasmodial surface anion channel blockers, osmotic lysis – cell-based, P. falciparum Indochina, OD700, 1 h, primary screen (AID 1154). Conditions: P. falciparum Indochina infected RBC osmotic lysis, higher = more signal, called active from +8 up or from −8 down.
Assay [4] can be described thus: plasmodial surface anion channel blockers, osmotic lysis – cell-based, P. falciparum Indochina, OD700, 2 h, primary screen (AID 1155).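 Also: lysis reports solute entry through the parasite surface anion channel PSAC.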 Conditions: P. falciparum Indochina infected erythrocytes, higher = more signal, called active from +8 up or from −8 down.
Assay [5] is described as follows: changes in parasitized red cell lysis, either direction – P. falciparum Indochina, OD700, 3 h, PSAC antagonist project, primary screen (AID 1156). Conditions: P. falciparum-infected erythrocytes, osmotic lysis, higher = more signal, called active from +8 up or from −8 down.
Assay [6] is described as follows: plasmodial surface anion channel blockers, osmotic lysis – cell-based, P. falciparum Indochina, OD700, 18 h, primary screen (AID 1157). Conditions: P. falciparum Indochina infected erythrocytes, osmotic lysis OD700, 18 h; higher = more signal, called active from +8 up or from −8 down.
Assay [7] can be described thus: S6 kinase pathway phospho-S6 level changes – cell-based, A549, cytoblot, luminescence, serum-stimulated, primary screen (AID 1158).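 Also: serum-stimulated A549 lung adenocarcinoma cells; signal is phosphorylated S6 detected by cytoblot immunostaining with HRP secondary.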 Conditions: 5 h, higher = more signal.
In assay [8] the target is NADPH oxidase 2 (Homo sapiens) (UniProt P04839). As to the kind of experiment: compounds shifting NOX2 Amplex Red fluorescence – cell-based, HEK293-NOX2, PMA-stimulated, NOX inhibitor project, primary screen (AID 1159). Also: test concentration not given here. Conditions: 45 min, higher = more signal, called active from +8 up or from −8 down.
NADPH oxidase 2 (Homo sapiens), sequence (P04839 whole entry, looked up): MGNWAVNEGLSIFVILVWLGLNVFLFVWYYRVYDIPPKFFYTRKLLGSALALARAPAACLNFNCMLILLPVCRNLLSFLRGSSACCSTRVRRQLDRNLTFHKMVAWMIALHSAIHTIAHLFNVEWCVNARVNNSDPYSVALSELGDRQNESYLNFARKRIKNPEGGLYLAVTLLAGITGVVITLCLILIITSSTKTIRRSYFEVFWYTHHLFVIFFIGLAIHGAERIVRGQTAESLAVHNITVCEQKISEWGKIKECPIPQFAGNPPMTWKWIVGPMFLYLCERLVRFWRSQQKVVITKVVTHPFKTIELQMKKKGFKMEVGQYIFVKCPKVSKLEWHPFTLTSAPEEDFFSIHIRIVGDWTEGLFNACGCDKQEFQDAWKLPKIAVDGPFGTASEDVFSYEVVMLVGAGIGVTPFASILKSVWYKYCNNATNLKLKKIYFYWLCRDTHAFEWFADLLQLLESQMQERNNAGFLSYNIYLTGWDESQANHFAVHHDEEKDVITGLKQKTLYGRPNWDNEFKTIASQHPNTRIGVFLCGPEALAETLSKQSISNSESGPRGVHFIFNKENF
The target in assay [9] is NADPH oxidase 4 (Homo sapiens) (UniProt Q9NPH5). Description: compounds shifting NOX4 Amplex Red fluorescence – cell-based, HEK293-NOX4, tetracycline-induced, NOX inhibitor project, primary screen (AID 1160). Conditions: HEK293-NOX4, Amplex Red H2O2 fluorescence, 45 min; higher = more signal, called active from +8 up or from −8 down.
NADPH oxidase 4 (Homo sapiens), sequence (Q9NPH5 whole entry, looked up): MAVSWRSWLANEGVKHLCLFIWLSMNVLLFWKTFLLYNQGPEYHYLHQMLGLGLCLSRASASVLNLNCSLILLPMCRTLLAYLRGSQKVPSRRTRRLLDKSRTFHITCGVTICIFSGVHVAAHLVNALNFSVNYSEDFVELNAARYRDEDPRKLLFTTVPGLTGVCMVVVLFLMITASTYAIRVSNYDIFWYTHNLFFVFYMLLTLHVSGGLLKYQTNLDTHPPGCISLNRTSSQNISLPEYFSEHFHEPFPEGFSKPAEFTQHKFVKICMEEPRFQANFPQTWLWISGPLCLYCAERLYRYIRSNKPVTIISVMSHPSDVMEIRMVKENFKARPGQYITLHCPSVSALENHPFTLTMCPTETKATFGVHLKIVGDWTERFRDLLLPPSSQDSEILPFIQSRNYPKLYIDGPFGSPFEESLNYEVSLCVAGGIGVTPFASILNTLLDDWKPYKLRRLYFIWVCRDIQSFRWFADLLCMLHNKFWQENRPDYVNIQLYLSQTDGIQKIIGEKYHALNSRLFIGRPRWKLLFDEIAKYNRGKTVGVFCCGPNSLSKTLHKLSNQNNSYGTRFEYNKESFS
For assay [10], the target named is NADPH oxidase 5 (Homo sapiens) (UniProt Q96PH1). Description: compounds shifting NOX5 Amplex Red fluorescence – cell-based, HEK293-NOX5, NOX inhibitor project, primary screen (AID 1161). Conditions: HEK293-NOX5, ionomycin, 45 min, higher = more signal.
NADPH oxidase 5 (Homo sapiens), sequence (Q96PH1 whole entry, looked up): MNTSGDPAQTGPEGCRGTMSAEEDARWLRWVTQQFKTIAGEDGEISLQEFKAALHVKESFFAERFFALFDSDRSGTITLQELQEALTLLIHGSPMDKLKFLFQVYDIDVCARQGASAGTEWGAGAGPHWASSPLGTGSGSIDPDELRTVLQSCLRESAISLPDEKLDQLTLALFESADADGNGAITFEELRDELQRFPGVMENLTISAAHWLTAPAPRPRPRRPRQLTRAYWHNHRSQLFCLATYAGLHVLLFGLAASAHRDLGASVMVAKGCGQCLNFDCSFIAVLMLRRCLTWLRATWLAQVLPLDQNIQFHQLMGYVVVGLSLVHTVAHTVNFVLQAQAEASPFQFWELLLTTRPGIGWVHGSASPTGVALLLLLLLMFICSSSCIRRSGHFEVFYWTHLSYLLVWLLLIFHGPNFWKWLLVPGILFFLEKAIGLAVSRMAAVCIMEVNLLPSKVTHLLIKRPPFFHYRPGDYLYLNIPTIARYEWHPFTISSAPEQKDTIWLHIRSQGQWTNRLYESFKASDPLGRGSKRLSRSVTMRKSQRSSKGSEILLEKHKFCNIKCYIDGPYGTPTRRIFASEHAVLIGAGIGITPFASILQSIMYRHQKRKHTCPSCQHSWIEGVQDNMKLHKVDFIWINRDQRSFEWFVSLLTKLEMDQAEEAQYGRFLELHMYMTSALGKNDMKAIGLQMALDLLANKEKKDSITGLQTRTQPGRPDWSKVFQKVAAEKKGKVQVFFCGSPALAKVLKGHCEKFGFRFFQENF
A short description of assay [11]: compound effects on lung adenocarcinoma cell viability – A549, calcein-AM fluorescence, 48 h, basal, profiling panel (AID 1162). Also: test concentration not given here. Conditions: higher = more signal.
The nature of assay [12]: compound effects on differentiated 3T3-L1 adipocyte viability – cell-based, 3T3-L1 adipocytes, calcein-AM fluorescence, 48 h, basal, profiling panel (AID 1163). Also: test concentration not given here. Conditions: 3T3-L1 adipocytes viability, higher = more signal.
Assay [13] is described as follows: compound effects on hepatocellular carcinoma cell viability – HepG2, calcein-AM fluorescence, 48 h, basal, profiling panel (AID 1164). Also: test concentration not given here. Conditions: higher = more signal.
Assay [14] is described as follows: compound effects on multiple myeloma cell viability – MM1S, calcein-AM fluorescence, 48 h, basal, profiling panel (AID 1165). Also: test concentration not given here. Conditions: higher = more signal.
A short description of assay [15]: calcein-AM signal in unstimulated myeloma cells – cell-based, calcein-AM fluorescence, 48 h, PK04 Diversity Set, profiling panel (AID 1166).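 Also: cells grown under basal conditions without added stimulus; test concentration not given here.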 Conditions: RPMI8226 myeloma viability, higher = more signal.
Assay [16] can be described thus: JC-1 mitochondrial signal, unstimulated HepG2 cells – cell-based, JC-1 fluorescence, 24 h, 100 nL compound, profiling panel (AID 1167). Also: test concentration not given here. Conditions: HepG2 mitochondrial potential, higher = more signal.
Assay [17] can be described thus: JC-1 mitochondrial signal, unstimulated adipocytes – cell-based, JC-1 fluorescence, 3T3-L1 adipocytes, 24 h, 100 nL compound, profiling panel (AID 1168). Also: test concentration not given here. Conditions: JC-1 mitochondrial fluorescence, higher = more signal, called active from +8 up or from −8 down.
Assay [18] in a line: JC-1 mitochondrial signal, unstimulated myeloma cells – cell-based, JC-1 fluorescence, RPMI8226, 24 h, 100 nL compound, profiling panel (AID 1169). Also: test concentration not given here. Conditions: JC-1 mitochondrial potential fluorescence, higher = more signal.
A short description of assay [19]: JC-1 mitochondrial signal, unstimulated MM1S myeloma – cell-based, JC-1 fluorescence, 24 h, 100 nL compound, profiling panel (AID 1170). Also: test concentration not given here. Conditions: MM1S mitochondrial potential, higher = more signal.
The nature of assay [20]: resazurin metabolic signal in A549 cells – cell-based, resazurin fluorescence, 24 h, PK04 Diversity Set, profiling panel (AID 1171). Also: test concentration not given here. Conditions: A549 viability, higher = more signal, called active from +8 up or from −8 down.

Take `CC(CCN1CCCCc2nc(C)c(C)cc21)=NOC[C@@H](O)COCc1ccco1`: the z-score is 0.721 (inactive) in [1]; 1.56 (inactive) in [3]; 0.279 (inactive) in [4]; 0.876 (inactive) in [5]; 0.343 (inactive) in assay [6]; 0.327 in [7]. The z-score in assay [8] is -1.07 (inactive); in [9] it was -0.199 (inactive); in assay [10], -0.153; in [11], 0.224; in [12], 0.0279; in assay [13], -0.437. In addition, the z-score in assay [14] is 0.0805; in assay [15] it was -1.05; in assay [16], -1.43; in assay [17] it was -1.47 (inactive); in [18], 0.854; in assay [19], -0.797. For the same compound, in [20], the z-score is -0.701 (inactive). Besides, the composite z-score in [2] is -0.0559.

As for `CO[C@H]1COC(=O)CC=C[C@@H](C)[C@H](NS(=O)(=O)c2ccc(C)cc2)COC(=O)CCC[C@@H]1C`, the z-score in assay [1] is -0.643 (inactive); in [3], -0.669 (inactive); in assay [4] it was -1.56 (inactive); in assay [5], -0.883 (inactive); in assay [6], -1.62 (inactive); in assay [7], -0.56. Moreover, the z-score was -0.255 (inactive) in [8]; 0.987 (inactive) in assay [9]; 0.428 in assay [10]; 0.379 in assay [11]; 1.15 in [12]; -0.179 in assay [13]. Also, the z-score in [14] is 0.339; in assay [15] it was 0.229; in assay [16] it was -0.3; in assay [17], -0.134 (inactive); in assay [18], 0.112; in assay [19], -0.58. The z-score in [20] was 0.478 (inactive). The same compound displayed a composite z-score in assay [2] of -0.062.

For `C#CCCCON=C1C[C@@H](O)[C@@H](O)[C@@H]2[C@@H]3C(=O)N(C(C)(C)C)C(=O)[C@@H]3CC[C@@H]12`, the z-score in [1] was -0.441 (inactive); in assay [3] it was 3.54 (inactive); in assay [4], 1.28 (inactive); in [5], 0.158 (inactive); in assay [6], 0.305 (inactive); in [7], 0.929. The z-score is 0.934 (inactive) in assay [8]; 1.27 (inactive) in [9]; -0.106 in [10]; -0.145 in assay [11]; -0.619 in [12]; -0.486 in assay [13]. Also, the z-score in [14] is 0.154; in assay [15] it was 0.381; in [16], -0.465; in assay [17] it was -0.286 (inactive); in [18], -0.0943; in assay [19], -0.283. Further, the z-score in assay [20] is -0.152 (inactive). The compound further registered a composite z-score in assay [2] of 0.308.

Turning to `Cc1ccc(S(=O)(=O)n2c3ccccc3c3nnc(C(=O)c4ccccc4)nc32)cc1`, the z-score in [1] is 1.04 (inactive); in assay [3] it was 4.4 (inactive); in assay [4] it was 0.266 (inactive); in assay [5], -0.0784 (inactive); in assay [6] it was 0.421 (inactive); in assay [7] it was 0.479. Besides, the z-score was -0.0413 (inactive) in assay [8]; 0.179 (inactive) in assay [9]; -0.341 in assay [10]; 1.8 in [11]; 0.294 in assay [12]; -0.284 in assay [13]. Besides, the z-score is -0.377 in [14]; 0.271 in assay [15]; -2.96 in [16]; 0.839 (inactive) in [17]; -0.248 in [18]; -0.956 in [19]. Moreover, the z-score in [20] is -0.721 (inactive). Also, the composite z-score in [2] is -0.179.

Turning to `CO[C@H]1COC(=O)[C@@H]2CCCN2C(=O)CC=C[C@@H](C)[C@H](OC)COC(=O)[C@@H](OCc2ccccc2)C=C[C@@H]1C`, the z-score in assay [1] was -0.33 (inactive); in assay [3], 0.946 (inactive); in assay [4] it was -0.82 (inactive); in assay [5] it was -0.0897 (inactive); in assay [6] it was -1.41 (inactive); in [7] it was 0.917. Also, the z-score in [8] was 0.291 (inactive); in assay [9], 0.275 (inactive); in assay [10], 0.245; in [11] it was -0.622; in [12] it was 0.852; in [13] it was 0.305. Also, the z-score is 0.41 in assay [14]; -0.697 in [15]; 0.887 in assay [16]; 0.377 (inactive) in assay [17]; 0.0666 in assay [18]; -0.305 in [19]. Further, the z-score in [20] is 0.0375 (inactive). In assay [2], this compound gave a composite z-score of -0.147.

Turning to `CC[C@@H](c1ccccc1)n1c(=O)n2n(c1=O)[C@H]1[C@H](O)[C@@H]3O[C@@H]3C(=O)[C@H]1CC2`, the z-score in assay [1] was 0.289 (inactive); in [3], -0.48 (inactive); in [4] it was -0.38 (inactive); in assay [5], -0.0399 (inactive); in assay [6], -0.139 (inactive); in [7] it was -0.126. Besides, the z-score in assay [8] was -6.29 (inactive); in assay [9] it was -0.0502 (inactive); in assay [10] it was 0.324; in assay [11], -0.0457; in assay [12] it was 1.16; in [13] it was -0.481. Further, the z-score in assay [14] is -3.07; in [15], -2.84; in assay [16], -0.914; in assay [17], -0.491 (inactive); in assay [18], -0.924; in assay [19], -1.72. Besides, the z-score in assay [20] was -0.565 (inactive). The composite z-score in assay [2] is -0.101.

`COC(=O)CC=C[C@@H](C)[C@@H](C=NOC[C@H]1O[C@H](c2ccccc2)C=C[C@@H]1Oc1ccc(OC)cc1)OC`: the z-score in [1] was -0.425 (inactive); in assay [3], 4.7 (inactive); in assay [4], 1.15 (inactive); in assay [5], -0.469 (inactive); in assay [6], 0.393 (inactive); in assay [7], -0.516. For the same compound, the z-score in assay [8] is -0.323 (inactive); in assay [9] it was 0.338 (inactive); in assay [10] it was -0.549; in [11], 0.0124; in [12], -0.701; in assay [13], -0.56. The z-score in assay [14] was -0.831; in [15], -0.209; in [16], -1.05; in [17], -0.506 (inactive); in assay [18] it was 0.16; in [19], -0.327. The z-score in assay [20] is 1.06 (inactive). Also, the composite z-score in [2] is -0.148.

As to `COc1ccc(O[C@H]2C=C[C@@H](c3ccccc3)O[C@@H]2CON=C2[C@H]3CCn4c(=O)n(-c5ccccc5)c(=O)n4[C@H]3[C@H](O)[C@@H]3O[C@H]23)cc1`, the z-score in [1] is -0.402 (inactive); in assay [3], 8.37 (active); in assay [4], 1.25 (inactive); in [5] it was 0.671 (inactive); in [6], 0.858 (inactive); in assay [7] it was -0.511. Also, the z-score is -1.37 (inactive) in assay [8]; -0.132 (inactive) in assay [9]; -0.17 in assay [10]; 0.455 in assay [11]; -0.669 in assay [12]; -0.0924 in assay [13]. Also, the z-score was -2.98 in [14]; -1.37 in [15]; -0.0967 in assay [16]; 0.112 (inactive) in assay [17]; -0.921 in [18]; -0.429 in assay [19]. Further, the z-score in assay [20] is -1.55 (inactive). Further, the composite z-score in [2] was -0.012.

Consider `CC1O[C@H]2C3=C(C(=O)[C@@H]4O[C@@H]4[C@H]3O)[C@@H]1C1[C@@H](C)OC=C3[C@H](O)C4O[C@@H]4C(=NOCc4ccccc4)[C@]312` (stereo not given in full), for which the z-score in [1] is -0.259 (inactive); in assay [3], 1.3 (inactive); in [4], 0.184 (inactive); in [5], 0.0322 (inactive); in assay [6], 0.0995 (inactive); in assay [7] it was -0.871. Besides, the z-score in assay [8] was 0.32 (inactive); in assay [9], 0.584 (inactive); in assay [10] it was 0.445; in [11], -0.434; in [12], 0.145; in assay [13], -1.65. Also, the z-score is -3.58 in assay [14]; -3.71 in [15]; -2.66 in [16]; 0.435 (inactive) in assay [17]; -0.856 in assay [18]; -2.28 in assay [19]. Moreover, the z-score in assay [20] was -0.989 (inactive). This compound also returned a composite z-score in [2] of -0.184.
